# The list is not random: actives were taken first. Their share in the collection is about 2.3%.
# Rango release inh: qHTS Assay for Inhibitors of RanGTP induced Rango (Ran-regulated importin-beta cargo) - Importin beta complex dissociation. Snurportin-1 (Homo sapiens) + GTP-binding nuclear protein Ran (Homo sapiens) + Importin …. Biochemical FRET Rango-importin beta, RanGTP-induced dissociation. Potency, µM (titrated, usually from 46.1 µM), inactives show at the highest dose activity change, negative = inhibition. 340,000 compounds, 0.071% hits. AID 540253, 2011; calls by dose curve; further: % of control where 0% means no effect; nearly all actives have a fitted effect of over 45% in size
#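 Two FRET readings bracket the reaction: one 5 min after compound meets Rango–importin beta, another 45 min after RanGTP-RCC1 (0.6 uM Ran, 0.2 uM RCC1, 2 mM GTP) is added. Only the second defines inhibition.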
# Rango complex inh: qHTS Assay for Inhibitors of Rango (Ran-regulated importin-beta cargo) - Importin beta complex formation. Importin subunit beta-1 (Homo sapiens), Q14974. Rango CFP/YFP FRET sensor + importin beta, 45 min. 340,000 compounds, 0.031% hits. AID 540263, 2011. Potency, µM (doses to about 92.2 µM), for the others: at the top dose inhibition of complex formation; calls by dose curve;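 further: 0% = DMSO wells and 100% = buffer wells lacking importin beta; nearly all actives have a fitted effect of over 15% in size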
# Target sequence (Q14974 whole entry, looked up): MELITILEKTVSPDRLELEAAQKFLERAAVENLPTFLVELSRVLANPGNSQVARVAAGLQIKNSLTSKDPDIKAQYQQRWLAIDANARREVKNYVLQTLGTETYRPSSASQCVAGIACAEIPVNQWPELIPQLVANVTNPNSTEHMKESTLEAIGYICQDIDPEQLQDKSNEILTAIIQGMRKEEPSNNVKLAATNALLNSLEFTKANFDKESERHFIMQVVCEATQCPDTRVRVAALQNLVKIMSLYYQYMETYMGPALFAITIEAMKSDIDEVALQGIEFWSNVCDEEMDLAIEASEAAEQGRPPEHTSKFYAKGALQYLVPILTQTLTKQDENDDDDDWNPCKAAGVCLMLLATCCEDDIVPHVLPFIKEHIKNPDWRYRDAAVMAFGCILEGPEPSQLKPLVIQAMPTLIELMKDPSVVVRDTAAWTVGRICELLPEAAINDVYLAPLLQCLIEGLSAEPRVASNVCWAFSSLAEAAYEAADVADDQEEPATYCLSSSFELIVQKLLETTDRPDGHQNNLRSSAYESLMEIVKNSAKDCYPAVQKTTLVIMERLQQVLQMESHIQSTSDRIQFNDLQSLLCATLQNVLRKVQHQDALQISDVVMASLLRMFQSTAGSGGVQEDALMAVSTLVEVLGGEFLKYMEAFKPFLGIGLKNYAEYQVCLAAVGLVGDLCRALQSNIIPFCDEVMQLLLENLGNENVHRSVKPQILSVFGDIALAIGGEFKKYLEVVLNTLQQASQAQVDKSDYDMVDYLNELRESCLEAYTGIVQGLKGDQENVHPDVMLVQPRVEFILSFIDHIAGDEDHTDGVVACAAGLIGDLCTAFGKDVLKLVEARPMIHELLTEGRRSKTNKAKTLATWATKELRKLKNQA
#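 Inhibition scored from the CFP 486 nm/YFP 530 nm FRET ratio 45 min after adding 0.125 microM importin beta to 50 nM Rango biosensor preincubated 5 min with compound (room temperature, PBS with DTT, Tween-20, BSA). No-importin wells as positive control.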
# A549 viability: Nrf2 qHTS screen for inhibitors: counterscreen for cytotoxicity | AID 504648, 2011 | Potency, µM (highest dose often 46 µM), inactives show top-dose activity change, negative = cytotoxicity, usual class: inhibitors | 390,000 compounds, 0.16% hits | A549 ARE-Fluc cells, CellTiter-Fluor viability, 18-24 h; further: on the % scale 0 is the no-effect control and ±100 the full control effect
#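 A549 ARE-Fluc cells in 5% FBS OPTI-MEM, 5000 cells/well, rested 2 h then exposed to compounds in concentration-response for 18-24 h at 37 °C. Viability by CellTiter-Fluor fluorescence (Ex 405/Em 525) after 30 min; luciferase luminescence (BugLite, 15 min, RT) read afterwards.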
# Nrf2 inh: Nrf2 qHTS screen for inhibitors | Potency, µM (titrated, usually from 46 µM), inactives show at the top dose activity change, negative = inhibition, actives largely listed as inhibitors | 360,000 compounds, 2.1% hits | AID 504444, 2011 | A549 ARE-Fluc reporter, luciferase luminescence, 18-24 h; further: on the % scale 0 is the no-effect control and ±100 the full control effect; nearly all actives have a fitted effect of over 60% in size
#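 Reporter: ARE-Fluc in A549. Exposure: 18-24 h, 37 °C, 5% CO2, 5% FBS OPTI-MEM. Readouts: fluorescent cytotoxicity (CellTiter-Fluor), then luminescent Nrf2 signal after BugLite.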
# Nrf2 ARE act: qHTS of Nrf2 Activators. Potency, µM (doses to about 46.1 µM), for the others: at the highest dose activation, hits mostly activators. AID 624171, 2012. AREc32 ARE-luciferase reporter (MCF7-derived line), luminescence, 24 h. 410,000 compounds, 0.31% hits; further: % of control where 0% means no effect; nearly all actives have a fitted effect of over 65% in size
#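 ARE activation measured as luciferase luminescence (Steady-Glo, 30 min RT) in AREc32_Fluc cells after 24 hr compound exposure at 37 deg C, 5% CO2; cells seeded overnight at 1000/well in OPTI-MEM, 5% FBS.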
# An asterisk follows results filed as active; ? = inconclusive; . = no result given; ! = a repeat was not active; [ ] = another dose, or the depositor's remark. Unless noted, the call rests on the fitted dose curve; in most records, active means well fitted curve in the direction sought with a large enough effect; inconclusive means small, poorly fitted or top-dose-only effect, or another doubt; inactive means no such curve, though single readings can be large; an effect the other way counts as inactive or inconclusive. Potency means the concentration at half of the fitted maximal effect.
SMILES,Rango release inh,Rango complex inh,A549 viability,Nrf2 inh,Nrf2 ARE act
O=C(NC(=S)Nc1ccc2oc(=O)ccc2c1)c1cccc(Cl)c1,2%,1%,1%,-11%,0%
CCCCNc1c(-c2ccc(OC)c(SC3CCCCC3)c2)nc2ccc(C)cn12,?,?,?,18µM*,-6%
COc1ccc(NC(=O)COc2cccc3c2OC(C)(C)C3)cc1OC,-6%,-1%,-10%,18µM*,1%
CC(C)Cn1nc(NC(=O)c2cccs2)c2cc3ccccc3nc21,?,?,4%,16µM*,0%
CC(C)N(C(=O)COC(=O)c1ccccc1C(=O)c1ccc(Cl)c([N+](=O)[O-])c1)C(C)C,-2%,?,-28%,?,2.2µM*
Cc1cccc(NC(=O)c2ccc(S(=O)(=O)N3CCC(C)CC3)cc2)n1,-10%,3%,-3%,15µM*,4%
O=C(Nc1ccc(Cl)c(Cl)c1)c1cccc(S(=O)(=O)NCc2cccnc2)c1,1%,0%,-23%,15µM*,5%
COC(=O)c1cc2occc2n1CC(=O)Nc1ccc(N(C)C)cc1,.,.,-3%,14%,12%
COC(=O)c1oc(-c2ccccc2)nc1C,13%,3%,6%,0%,13µM*
O=S(=O)(Nc1cc(Sc2ncn[nH]2)c(O)c2ccccc12)c1ccccc1,9%,5%,?,?,-3%
Clc1ccc(N2CCN(c3ccnc(Cl)n3)CC2)cc1,1%,0%,-7%,16µM*,0%
O=C(Cn1c(-c2cccs2)cc2ccccc21)NCCCN1CCN(c2ccc(F)cc2)CC1,.,.,?,-6%,20%
COc1c(O)ccc(/C=N/NC(=O)c2ccc3c(c2)OCCO3)c1[N+](=O)[O-],-5%,-3%,2%,5.2µM*,4%
O=C(Nc1nnc(-c2ccccc2F)s1)C1CCCO1 (centres undefined),20%,3%,-2%,?,3.2µM*
O=C(CCc1nnc(CCCc2ccccc2)o1)NCCCC1CCCC1,-5%,5%,-6%,?,4%
COc1ccc(OC)c(CNc2ncnc3onc(C)c23)c1,.,.,3%,-26%,3%
CN(C)S(=O)(=O)c1cccc(NC(=O)c2cccc(NS(=O)(=O)c3ccccc3)c2)c1,-6%,1%,?,15µM*,-1%
O=c1cc(C(F)(F)F)[nH]c2c(C(F)(F)F)cccc12,-23%,2%,?,18µM*,0%
O=S(=O)(c1ccc(Oc2ccccc2)cc1)N1CCOCC1,0%,5%,-1%,.,0%
COc1ccc(N2CC(NC(=O)c3ccco3)CC2=O)cc1OC (centres undefined),.,.,-2%,.,-1%
Cc1ccc(Cl)cc1NC(=O)C1CCN(C(=O)c2cnn(-c3ccccc3)c2-n2cccc2)CC1,.,.,-15%,-7%,10%
CCCCCC(=O)NNC(=S)NC(=O)c1ccccc1[N+](=O)[O-],2%,5%,?,23µM*,0%
CN(Cc1ccccc1)S(=O)(=O)c1ccc(C(=O)Nc2nnc(C3CC3)o2)cc1,0%,-1%,-4%,?,-2%
Cc1ccc(S(=O)(=O)N2CCC(C(=O)OCC(=O)N3CC(C)CC(C)C3)CC2)cc1C (centres undefined),0%,1%,-4%,2%,0%
Cc1cc(C)c(-n2c(SCCS(=O)(=O)c3ccc(F)cc3)n[nH]c2=O)c(C)c1,2%,0%,0%,1%,8.9µM*
SMILES,Rango release inh,Rango complex inh,A549 viability,Nrf2 inh,Nrf2 ARE act
O=c1cc(-c2ccncc2)oc2c1ccc1ccccc12,-17%,-6%,-14%,18µM*,3%
CCOC(=O)C1=C(CN2CCC(C)CC2)NC(=O)NC1c1ccc(OC(C)C)cc1 (centres undefined),.,.,-11%,?,0%
COc1ccc(-n2c(=O)[nH]c3cc(C(=O)NCCc4ccccc4)ccc3c2=O)cc1OC,13%,-3%,-13%,13µM*!,0%
Cc1ccc(C(=O)Nc2sc3c(c2C(=O)O)CCCC3)o1,12%,3%,?,?,0%
CN1CCN(c2ncnc3c2ncn3[C@H]2CN(Cc3ccc(F)cc3)C[C@@H](CO)O2)CC1,.,.,.,.,-1%
Cc1ccc(NC(=O)c2ccncc2)cc1S(=O)(=O)N(C)C,6%,0%,-3%,3%,1%
Cc1ccccc1Cc1c(C)nc2c(-c3ccccc3)c(C)[nH]n2c1=O,.,.,?,18µM*,-1%
COc1ccc(S(=O)(=O)N(CC(=O)Nc2cccc(C)c2)c2ccc(C)cc2)cc1OC,.,.,0%,.,-1%
COc1ccccc1CNC(=O)c1ccc(CN2CC(=O)N3CCCCC3C2=O)cc1 (centres undefined),.,.,14%,-5%,0%
CCOC(=O)c1csc(NC(=O)c2ccc(OCC)cc2)n1,9%,2%,-23%,21µM*,0%
COc1ccc(NC(=O)c2cc(-c3cccs3)on2)c(OC)c1,0%,7%,8%,4%,1.3µM*
O=C(Nc1cc(Cl)cc(Cl)c1)N1CCN(C(=O)C2CCCO2)CC1 (centres undefined),5%,0%,6%,16µM*,1%
O=C(O)c1ccccc1Nc1ccc([N+](=O)[O-])cc1C(=O)O,?,?,-24%,7%,0%
Cc1nc(C(C)Nc2ncnc3ccc(-c4ccc5c(c4)OCO5)cc23)cs1 (centres undefined),.,.,-2%,-12%,.
Cc1ccc(CNS(=O)(=O)c2cc(C(=O)Nc3cccc(C(F)(F)F)c3)ccc2F)cc1,.,.,-10%,.,7%
O=C(Nc1nnc(-c2ccco2)o1)c1ccc(S(=O)(=O)N2CCCCC2)cc1,.,.,.,.,-1%
COc1ccccc1/C=C/C(=O)N1CCN(S(=O)(=O)c2cc(C)ccc2C)CC1,15%,-2%,-2%,16µM*,-1%
CSc1nccc(N2CCN(c3ccc(F)cc3)CC2)n1,-4%,-2%,-12%,?,4%
C=C1C(=O)O[C@H]2[C@H]1[C@H](OC(=O)/C(C)=C\C)C[C@]1(CO1)[C@@H]1[C@H](OC(C)=O)C=C(C)[C@]21O,1%,-1%,-5%,-4%,16µM*
Cc1nc2ccc([N+](=O)[O-])cc2s1,-4%,1%,-2%,1%,0%
S=C(Nc1ccc(Cl)c(Cl)c1)N1CCN(c2ccccn2)CC1,6%,-1%,0%,6%,5%
COc1ccc(/C=C/C(O)=C2/C(=O)N(C)C3(C)CC2c2ccccc2O3)cc1 (centres undefined),-7%,?,?,29µM*,1%
